PubChem BioAssay (NCI)
Compounds without any hit were thinned out: in the full panel of roughly 79,000, 15% have a hit. No stated cut-off is given here; in the data, active means growth inhibition above about 70%; inactive means the rest.

Experiments:
[1] = NCI Yeast Anticancer Drug Screen. Data for the rad50 strain (AID 155);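 further: 0% = growth of vehicle-only cultures of the same strain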; settings: S. cerevisiae rad50 strain growth inhibition; at 50.0 µM; hits give high values
How it was run: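 Readout: growth inhibition relative to vehicle-treated cultures. Compound exposure was carried out in a genetically defined yeast strain deficient in DNA damage repair.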

[2] = NCI Yeast Anticancer Drug Screen. Data for the mec2-1 strain (AID 157); settings: S. cerevisiae mec2-1 strain, at 50.0 µM, hits give high values
How it was run: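 Compounds were applied to mec2-1 yeast cells. Their growth was then compared with that of vehicle-treated cultures to give growth inhibition.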

[3] = NCI Yeast Anticancer Drug Screen. Data for the sgs1 mgt1 strain (AID 161);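 further: 0% = growth of cultures given vehicle only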; settings: S. cerevisiae sgs1 mgt1 strain, at 50.0 µM, hits give high values
How it was run: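 Growth of a repair-deficient yeast mutant was monitored after compound treatment and expressed as inhibition relative to vehicle-treated cultures.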

[4] = NCI Yeast Anticancer Drug Screen. Data for the cln2 rad14 strain (AID 165);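 further: 0% = growth equal to vehicle treated cultures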; settings: S. cerevisiae cln2 rad14 strain, at 50.0 µM, hits give high values
How it was run: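 Strain: cln2 rad14 yeast, altered in cell cycle control and DNA damage repair. Read-out: growth inhibition vs vehicle.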

[5] = NCI Yeast Anticancer Drug Screen. Data for the bub3 strain (AID 167); settings: S. cerevisiae bub3 mutant strain, at 50.0 µM, hits give high values
How it was run: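 Readout: yeast growth inhibition, expressed relative to vehicle-only wells. The test organism is a mutant strain from a panel with lesions in DNA repair or checkpoint genes.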

[6] = NCI Yeast Anticancer Drug Screen. Data for the mlh1 rad18 strain (AID 175); settings: S. cerevisiae mlh1 rad18 strain growth inhibition; at 50.0 µM; hits give high values
How it was run: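 A repair-deficient yeast strain is exposed to test compound, and growth is scored relative to vehicle-treated controls.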

Measured: growth inhibition

COc1cc(NCCCCCNC(C)C)c2nccc(C)c2c1
inactive: [1] 42.2% | [2] 43.1% | [3] 56.6% | [4] 28.6% | [5] 27.9% | [6] 50.5%

O=C1c2ccccc2C(=O)C2C1C1C(=O)c3ccccc3C(=O)C21 (configuration not stated)
inactive: [1] -14.6% | [2] -1.5% | [3] 2.45% | [4] -20.2% | [5] -8.6% | [6] 24.6%

CC(=O)c1cc(CC2Cc3cc4c(cc3C2=O)CCC4)cc2c1CCC2 (configuration not stated)
inactive: [1] -37.5% | [2] -36.1% | [3] -14.2% | [4] 9% | [5] -6.45% | [6] -4.85%

N=C(N)N1CCc2ccccc2C1
inactive: [1] -5.55% | [2] 7.3% | [3] -2% | [4] -3.35% | [5] -28.9% | [6] 2.65%

Cc1cccc(C(C#N)C(=O)CCCC(=O)Nc2ccccc2[N+](=O)[O-])c1 (configuration not stated)
inactive: [1] -44.1% | [2] 9.4% | [3] 5.15% | [4] -36.6% | [5] 6.9% | [6] 11%

Nc1nnc(-c2ccc(Nc3nc4ccccc4[nH]3)c([N+](=O)[O-])c2)s1
inactive: [1] 7% | [2] 1.4% | [3] 27.7% | [4] 15.3% | [5] 3.15% | [6] 14.1%

COC(=O)c1nc(=S)[nH]c(C(=O)OC)c1C(=O)c1cccnc1
inactive: [1] -4.3% | [2] 15.2% | [3] 17.4% | [4] 4.25% | [5] 39.4% | [6] 17.9%

COC(=O)CCC(=O)O
inactive: [1] 8.6% | [2] -0.1% | [3] 11.2% | [4] -8.05% | [5] -2.05% | [6] 43.4%

CC1=NN(c2ccccc2)C(=O)C1=C1SCCCS1
inactive: [1] -14.2% | [2] -25.4% | [3] 10.6% | [4] 16.4% | [5] -4.9% | [6] 1.8%

COC(=O)/C(=N/NC(C)(C)C)C(C(=O)OC)C(=O)C(=O)Nc1nc2ccc([N+](=O)[O-])cc2s1 (configuration not stated)
inactive: [1] 33.1% | [2] 8.15% | [3] -22.9% | [4] -10.4% | [5] 0.1% | [6] 27.4%

CCCCOC1NC(=O)NC(=O)C1(F)C(=O)OCC (configuration not stated)
inactive: [1] 4% | [2] -9.75% | [3] 5.45% | [4] 9.4% | [5] -9.55% | [6] -0.85%

COc1ccc2c3c(n(Cc4ccccc4)c(=O)c2c1)-c1cc(OC)c(OC)cc1C3C (configuration not stated)
inactive: [1] 36.1% | [2] -21.7% | [3] -1.25% | [4] -26.6% | [5] -20.4% | [6] 23.1%

CC(C)(C)OC(=O)CC1(O)CCCCC1
inactive: [1] 4.15% | [2] -5.9% | [3] -6.05% | [4] 4.75% | [5] 4% | [6] 8.05%

CNCCCc1cc(-c2ccc([N+](=O)[O-])cc2)n[nH]1
inactive: [1] -1.55% | [2] 0.5% | [3] -3.25% | [4] 12.6% | [5] 13.6% | [6] 6.6%

O=C1c2ccccc2C(=O)N1/N=C\c1ccc(O)cc1
inactive: [1] 6.8% | [2] -3.6% | [3] 7.6% | [4] 12.9% | [5] 0.95% | [6] 33.5%

CC(=O)NC1CCC(Cc2ccccc2)CC1 (configuration not stated)
inactive: [1] 6.2% | [2] -7.65% | [3] -11.3% | [4] -93.3% | [5] -22.3% | [6] -3.9%

Clc1ccc2c(c1)N(C1CCCN(Cc3ccccc3)C1)c1ccccc1S2 (configuration not stated)
inactive: [1] 45.5% | [2] 7.65% | [3] 35.1% | [4] 25.8% | [5] 43.7% | [6] 47%

CCC1(C#N)N=C(c2ccccc2)c2ccccc2N1C(=O)Oc1ccccc1 (configuration not stated)
inactive: [1] 3.65% | [2] 2.65% | [3] -9.7% | [4] -15.7% | [5] 11.1% | [6] 19.6%

OCC[N+]1(CCO)CCOCC1
inactive: [1] 7.7% | [2] -2.9% | [3] -0.05% | [4] -15.1% | [5] 5.9% | [6] 6.2%

Cc1cc2nc3c(=O)[nH]c(=O)nc-3n(CC(O)C(O)C(O)C(O)CO)c2cc1C (configuration not stated)
inactive: [1] 33.5% | [2] 3.2% | [3] -14.4% | [4] 7.05% | [5] -7.7% | [6] 23.2%

CCOc1ccccc1NC(=O)c1ccc(Cl)cc1
inactive: [1] -9.8% | [2] 18% | [3] -6.75% | [4] 5.35% | [5] 14.3% | [6] -4.6%

COc1ccc(/C=N/Nc2nc(C)c3c(n2)Nc2ccccc2NC3=O)cc1
inactive: [1] -15.2% | [2] 10.2% | [3] 3.55% | [4] -1.95% | [5] -1.45% | [6] -19.8%

CNCC(OC)OC
inactive: [1] 5.3% | [2] -29.8% | [3] 4.85% | [4] 16.1% | [5] 0% | [6] 11.2%

Nc1nc2c([nH]c(=O)n2C2OC(CO)C(O)C2O)c(=O)n1N (configuration not stated)
inactive: [1] 16.1% | [2] 6.2% | [3] 18.8% | [4] -13% | [5] 9.95% | [6] 5.2%

CCc1cc2c(O)c(c1)Cc1cc(CC)cc(c1O)Cc1cc(CC)cc(c1O)Cc1cc(CC)cc(c1O)Cc1cc(CC)cc(c1O)Cc1cc(CC)cc(c1O)Cc1cc(CC)cc(c1O)C2
inactive: [1] 6.55% | [2] 27.2% | [3] 19.8% | [4] 6.5% | [5] 6.9% | [6] 17.3%

COC(=O)C1C(O)CCC2CN3CCc4c([nH]c5cccc(OC)c45)C3CC21 (configuration not stated)
inactive: [1] -3.7% | [2] -14.8% | [3] 14.3% | [4] 7.85% | [5] 2% | [6] -78.7%

CC1=CC(=O)c2cccc(NC3=NCCO3)c21
inactive: [1] -31.3% | [2] -20.8% | [3] -2.95% | [4] -28.9% | [5] -2% | [6] -29.2%

O=C(Nc1ccccc1)c1cccc(F)c1
inactive: [1] -2.9% | [2] -20.8% | [3] -6.25% | [4] 9.1% | [5] -19.4% | [6] 7.6%

CC1CCCC2(C)CCC(=O)C=C12 (configuration not stated)
inactive: [1] -2% | [2] 6.75% | [3] -12.5% | [4] -13.8% | [5] -1.95% | [6] -20.5%

Cc1ccc(C(=O)c2ccc(C)cc2)cc1
inactive: [1] -2.55% | [2] -4.45% | [3] 13% | [4] -3.7% | [5] 6.3% | [6] 15.1%

Clc1ccccc1-c1nc(-c2ccncc2)no1
inactive: [1] 23.3% | [2] -14.9% | [3] -25% | [4] 34.1% | [5] 57.6% | [6] 34%

O=C1c2ccccc2C(=O)N1C1(C(=O)O)CCCC1
inactive: [1] -5.3% | [2] -7.6% | [3] -7.65% | [4] -27.1% | [5] -15.6% | [6] -10.4%

O=C(Nc1nc(=S)[nH][nH]1)C(=O)C1C(=O)Nc2ccccc2S1=O (configuration not stated)
inactive: [1] 3.45% | [2] -10.8% | [3] -4.2% | [4] 4% | [5] -20.9% | [6] -0.6%

CC(CO)(CO)[N+](=O)[O-]
inactive: [1] 19.2% | [2] 9.65% | [3] -5.85% | [4] -46.5% | [5] 6.25% | [6] 19.9%

C=CCOC(=O)CC(=C)C(=O)OCC=C
inactive: [1] 8.5% | [2] 26.4% | [3] -8.95% | [4] -4.7% | [5] -5.65% | [6] -3.55%

CC(C)(C)CC(C)(C)N1CNC(=S)NC1
inactive: [1] 19% | [2] -1.95% | [3] 18.3% | [4] 10.8% | [5] 21.8% | [6] 16.8%

CCN(CC)P(=O)(c1ccc2c(c1)OCCOCCOCCOCCO2)N(CC)CC
inactive: [1] 28.9% | [2] 22.9% | [3] 21.7% | [4] 23.3% | [5] 33.6% | [6] 37%
